Here are results for 29 compounds from PubChem BioAssay (NCI).

Several values for one entry are separate records, joined by “and”; a condition that tells them apart may be missing. Equal values may be shown once. The panel holds about 83,000 compounds, 20% with a hit somewhere; the sample as a whole holds those more often.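 The test compound was applied at a single concentration to cells in 96-well plates for 48 hours, and percent growth was recorded.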 Activity calls are given as the source filed them. Rule for the calls: active = growth percent below 10; inactive = the rest.

This test deals with MDA-MB-468 breast. In words: NCI-60 one-dose screen, 48 h (100 = growth as untreated, 0 = no growth, -100 = all killed). The note with it: 10 µM unless noted.
In the case of `CC1(C)C(N)=Nc2cc(OCCCN3Cc4ccc(OCCc5cn(CC(=O)N6CCC(CCN7CCCC7)CC6)nn5)cc4C3)c(OCC3CC3)cc21`, the growth was 108% (inactive).
In the case of `Cc1ccc(C)c(-c2csc(Nc3ccc(C)c(C)c3)n2)c1`, the growth was 14.5% (inactive).
The figure for `COc1cc2c(c(OC)c1)C1c3cc(OC)ccc3NC(=O)N1CC2` (centres undefined) is 70.1% (inactive); for `Cc1cc(=O)oc2c1ccc1oc(C#N)c(C)c12` it is 114% (inactive); for `CCN1CCN(Cc2cn(CC(=O)Nc3ccc4c(ccn4Cc4ccccc4)c3)nn2)CC1` it is 97.2% (inactive).
As to `Fc1ccc(-c2nc(-c3nc4ncccc4[nH]3)cc3c2[nH]c2ccccc23)cc1F`, the growth is 49.5% (inactive).
In the case of `O=C(Nc1ccc(Cl)c(Cl)c1)NC(CO)(CO)CO`, the growth was 95.9% (inactive).
`Cn1c(N)c(N=Cc2ccccc2)c(=O)n(C)c1=O`: the growth was 117% (inactive).
`O=C(O)c1cccc(CN2CCN(c3cc4c(cc3F)c(=O)c(C(=O)O)cn4C3CC3)CC2)c1O`: the growth is 101% (inactive).
The figure for `CC(C)(C(=O)c1cccnc1)c1cccnc1` is 96.4% (inactive) and 96.1% (inactive); for `O=C1NCCS(=O)(=O)/C1=C\C=C\c1cccc(C(F)(F)F)c1` it is 17.9% (inactive); for `CC1CCCC(C(=O)O)C1C(=O)O` (centres undefined) it is 97% (inactive).
In the case of `O=C(Nc1cccc(Cl)c1)c1cc([N+](=O)[O-])ccc1O`, the growth is 31.3% (inactive).
With `CN1C(=C2C(=O)OC(C)(C)OC2=O)CCC1C(=O)NCc1ccc(Cl)cc1Cl` (centres undefined), the growth was 75% (inactive).
In the case of `COc1cc(OC)c(/C=C/C(=O)c2c(OC)cccc2OC)c(OC)c1`, the growth was -15.6% (active).
As for `CC1(C)CC(=O)C2=C(C1)N(c1ccc(F)cc1F)C(N)=C(C#N)C2c1cc(Br)ccc1F` (centres undefined), the growth was 92.9% (inactive).
For `C=CCn1c(SCC(=O)Nc2ccc(/C(C)=N\O)cc2)nnc1-c1cc(-c2ccc(OC)cc2)nc2ccccc12`, the growth is 17.3% (inactive).
As for `COC(=O)C1Cc2ccccc2CN1C(=O)c1ccc2c(c1)Cc1ccccc1-2` (centres undefined), the growth was 14.5% [50 µM] (inactive).
For `C#CCNCCCN1C(=O)c2ccc3c4c(ccc(c24)C1=O)C(=O)N(CCCNCC#C)C3=O`, the growth is -85.6% (active).
Consider `[O-][N+](=Nc1cccc(Cl)c1)c1cccc(Cl)c1`, for which the growth is -25% (active).
With `C/C(=C(/c1ccc(O)cc1)c1ccc(OCCN2CCCCCC2)cc1)c1ccccc1`, the growth is 31.8% (inactive).
In the case of `C[C@@H](C[C@H](CCO)c1cc(C(F)(F)F)cc(C(F)(F)F)c1)c1ccc2ccccc2c1`, the growth is 83.9% (inactive).
The figure for `COc1cc(NC(C)CCCNC(=O)CCC(=O)NCCCNCCCCCCCCNCCCNC(=O)CCC(=O)NCCCC(C)Nc2cc(OC)cc3cccnc23)c2ncccc2c1` (centres undefined) is 16.8% (inactive); for `Cn1c(=O)c2[nH]c(=S)n(Cc3ccccc3)c2n(C)c1=O` it is 115% (inactive).
Regarding `CC1=C(C)C(=O)OC([C@](C)(O)[C@]2(O)CC[C@@]3(O)[C@@H]4C[C@H]5O[C@]56CC=CC(=O)[C@]6(C)[C@H]4CC[C@]23COC(=O)c2ccc(C)o2)C1` (some centres undefined), the growth is -55.6% (active).
As to `C#CCOC(=O)/C=C/c1cn(-c2ccccc2)nc1-c1ccc(OC)cc1`, the growth was 101% (inactive).
Turning to `Cc1nn(-c2ccc(Br)cc2)c2nc(CCl)[nH]c(=O)c12`, the growth is 94% (inactive).
As for `CC[C@H](C)[C@H](NC(=O)[C@H](CCCNC(=N)N)NC(=O)[C@H](Cc1c[nH]c2ccccc12)NC(=O)[C@@H](NC(=O)[C@H](CCCCN)NC(=O)[C@H](CCCCN)NC(=O)[C@@H](NC(=O)[C@@H](NC(=O)[C@@H](NC(=O)[C@H](CCCCN)NC(=O)[C@H](Cc1ccccc1)NC(=O)[C@H](CCCCN)NC(=O)[C@H](CCCCN)NC(=O)[C@H](Cc1ccccc1)NC(=O)[C@@H](NC(=O)[C@@H](N)CCCCN)[C@@H](C)CC)[C@@H](C)O)[C@@H](C)CC)[C@@H](C)CC)C(C)C)C(=O)N[C@@H](Cc1ccccc1)C(=O)NCC(=O)N[C@@H](CCCNC(=N)N)C(=O)N[C@@H](Cc1ccccc1)C(N)=O`, the growth was 28.8% (inactive).
The same measure for `CC[C@@](C)(NC(=O)[C@H](C)NC(=O)CCNC(=O)C(C)(C)NC(=O)[C@H](C)NC(=O)[C@@H]1CCCN1C(=O)[C@@](C)(CC)NC(=O)[C@H](Cc1ccccc1)NC(=O)C1CCCN1C(=O)C(C)(C)NC(=O)C1CCCN1C(=O)C(C)(C)NC(C)=O)C(=O)NCCC(=O)N[C@@H](CC(C)C)C(=O)NC(C)(C)C(=O)NCCC(=O)N[C@@H](CC(C)C)C(=O)NC(C)(C)C(=O)NC(C)(C)C(=O)N[C@@H](CC(C)C)C(=O)NCCC(=O)NCO` (some centres undefined): -91.9% (active).
